Screening data from PubChem BioAssay.
Shown are actives, neighbours in structure and some others; about 3.6% of the full set was active somewhere.
D1 potentiator = Potentiators of Human D1 Dopamine Receptor: qHTS | D(1A) dopamine receptor (Homo sapiens), P21728 | potentiation, % at 10 µM | AID 504651, 2011 | HEK293 TREx D1 cells, calcium flux, dopamine EC20 potentiation | hit rate 0.036% among 360,000; in the data active means potentiation above about 30%; further: 0% is about no effect
TRHR PAM = qHTS for Small Molecule Agonists and Allosteric Enhancers of Human TRH Receptor: Primary Screen for Enhancers; enhancement, % at 2 µM; TRHR cells, fluo-8 calcium fluorescence, EC20 TRH enhancement; Thyrotropin-releasing hormone receptor (Homo sapiens), P34981; hit rate 0.66% among 360,000; in the data active means enhancement above about 30%; further: 0% is about no effect
Target sequence (P34981 whole entry, looked up): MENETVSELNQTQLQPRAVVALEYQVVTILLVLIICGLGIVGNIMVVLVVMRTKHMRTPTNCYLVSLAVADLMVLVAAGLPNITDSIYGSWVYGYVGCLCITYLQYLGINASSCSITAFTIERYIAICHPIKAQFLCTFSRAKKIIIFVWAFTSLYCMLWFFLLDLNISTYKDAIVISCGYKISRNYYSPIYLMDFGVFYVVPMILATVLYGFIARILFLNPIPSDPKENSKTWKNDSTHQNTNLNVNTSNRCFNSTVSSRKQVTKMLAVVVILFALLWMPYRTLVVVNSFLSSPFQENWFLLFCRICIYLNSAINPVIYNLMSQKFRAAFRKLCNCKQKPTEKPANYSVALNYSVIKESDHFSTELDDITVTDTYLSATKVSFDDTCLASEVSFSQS
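Enhancer read-out: after compound pinning and an initial kinetic agonist-mode read, an EC20 of TRH (10 nM final) was injected and fluo-8 calcium signal (Ex 480/Em 530) followed at 1 s/cycle for 100 cycles in TRHR-expressing cells.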
LDHA block = qHTS assay for inhibitors of human lactate dehydrogenase; L-lactate dehydrogenase A chain (Homo sapiens), P00338; purified LDHA, NADH/diaphorase-resazurin fluorescence; stronger effect = lower value; activity change, % (values are at about 110 or 230 µM); hit rate 0.15% among 480,000; in the data active means activity change below about -30%; inconclusive means mostly about -25% to -30%;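 further: plate controls were DMSO wells for no effect and wells without enzyme for full effect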
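Human LDH5 at 2 nM final in Tris HCl pH 7.4 with 0.06 mM NADH and 0.2 mM pyruvate, reacted 5 minutes at room temperature. Remaining NADH coupled via diaphorase/resazurin; resorufin fluorescence read at 0 and 20 minutes, normalized to enzyme-free and DMSO wells.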
D1 agonist = Allosteric Agonists of the Human D1 Dopamine Receptor: qHTS; D(1A) dopamine receptor (Homo sapiens), P21728; HEK293 T-REx D1 cells, calcium flux, agonist mode; activation, % at 2 µM; hit rate 1% among 360,000; further: 0% is about no effect
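Inducible HEK293 T-REx D1 cells, force-coupled to calcium signalling, were plated at 4000 cells/well with tetracycline and held overnight at 30 C. After no-wash calcium dye loading, compound-evoked calcium rise over 180 s flagged agonists.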
TRHR ag = qHTS for Small Molecule Agonists and Allosteric Enhancers of Human TRH Receptor: Primary Screen for Agonists; Thyrotropin-releasing hormone receptor (Homo sapiens), P34981; TRHR cells, calcium flux fluo-8, FDSS agonist mode; hit rate 0.18% among 360,000; activation, % at 2 µM; further: 0% is about no effect
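TRHR-expressing cells, plated overnight in medium with 10% serum, were loaded with fluo-8 calcium dye at room temperature. After a 10 s baseline, library compound was pin-added and calcium release was recorded kinetically (ex 480/em 530) as agonist response.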
D1 antag = Antagonist of Human D 1 Dopamine Receptor: qHTS | hit rate 3.2% among 360,000 | D(1A) dopamine receptor (Homo sapiens), P21728 | activity change, negative = inhibition, % at 10 µM | HEK293 TREx D1 cells, calcium flux, dopamine EC80; stronger effect = lower value; in the data active means activity change below about -30%; further: on the % scale 0 is the no-effect control and ±100 the full control effect
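Inducible Hek293 Trex D1 cells (tetracycline, overnight, 30 C). Calcium dye 30–90 min RT. Antagonist mode: EC80 dopamine added after 180 s compound read.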
Starred values were filed as active, the others as inactive; ? = inconclusive; nt = no result given; ! = not active in a repeat. Unless noted, no stated cut-off is given here; in the data, active means activation above about 30%; inactive means the rest.

SMILES	D1 potentiator	TRHR PAM	LDHA block	D1 agonist	TRHR ag	D1 antag
CCOc1ccc(CN2CCC(C(=O)Nc3cccc(-c4ccn[nH]4)c3)CC2)cc1Cl	-8.9	0.9	-7.2	17.3	2.0	-53.3*
Cc1cc2c(c(=O)n1Cc1cccnc1)C(c1ccccc1)C(C#N)=C(N)O2 (stereo unspecified)	-5.3	2.4	0.0	0.9	0.9	-13.6
O=c1c2cccc3c(N4CCOCC4)ccc(c32)c2nc3ccccc3n12	0.8	3.2	nt	71.5*	51.1*	-18.1
Cc1ccc(CNC(=O)c2ccccc2NC(=O)CSc2nc(C)cs2)cc1	nt	nt	0.0	nt	nt	nt
Cc1cc(C)n(-c2nc3ccccc3nc2Nc2cccc(F)c2)n1	nt	nt	10.9	nt	nt	nt
CCOc1ccccc1Nc1ncnc2c1cnn2-c1ccc(C)cc1	0.6	-6.1	2.6	-3.0	-0.2	-41.0*
Cc1ccc(NC(=O)CN(c2ccc(Cl)cc2)S(=O)(=O)c2cc([N+](=O)[O-])ccc2Cl)c(C)c1	-15.2	-6.1	1.2	0.5	0.2	-56.0*
O=C(NCCN1CCN(C(=O)CCc2c[nH]c3ccccc23)CC1)c1ccco1	nt	nt	-3.7	nt	nt	nt
CCn1c(SCC(=O)N2CCc3ccccc32)nnc1-c1ccncc1	0.0	1.5	-38.6*	0.0	0.1	2.9
Cc1cccc(-n2c(SCC(=O)N3CCCC3)nc3n[nH]c(C)c3c2=N)c1	2.2	40.1*	-4.5	5.7	-1.3	-10.4
Cc1ccc(CNC(=O)c2nc(S(=O)(=O)Cc3ccccc3C)ncc2Cl)cc1	nt	nt	2.4	nt	nt	nt
CCC(CC)C(=O)Nc1nc2c(s1)CC(C)CC2 (stereo unspecified)	-0.8	1.4	8.5	32.7*	1.8	-20.0
CCc1ccc2ncc(S(=O)(=O)c3ccc(C)c(C)c3)c(N3CCOCC3)c2c1	nt	nt	-16.4	nt	nt	nt
CCCCc1ccc(S(=O)(=O)Nc2ccc(C)c(NS(C)(=O)=O)c2)cc1	-4.9	8.4	-4.9	22.8	-0.4	-35.1*
N#CCC(N)=C(C#N)C#N	7.5	-8.2	-13.1	80.2*	38.3*	8.9
COc1ccc(S(=O)(=O)N2c3ccccc3OCC2C(C)(C)C)cc1 (stereo unspecified)	-8.5	-4.3	-3.6	4.3	1.1	-62.8*
CC(NC(=O)C1CC1)c1ccncc1 (stereo unspecified)	nt	nt	-5.1	nt	nt	nt
CCOC(=O)C1CCN(C(c2ccccc2)c2sc3nc(-c4ccco4)nn3c2O)CC1 (stereo unspecified)	nt	nt	4.5	nt	nt	nt
Cc1cccc(-c2sc(Nc3ccccc3)n[n+]2-c2ccccc2)c1	-3.8	-2.8	3.5	6.7	-0.4	-0.3
CC(C)CSC1=NSC2=NC(=O)/C(=C\c3ccccc3)C(=N)N12	-2.2	-2.4	-1.0	2.0	0.2	0.4
CC(C)(C)OC(=O)N1CCC(c2c(C(=O)NCCN3CCC(Cc4ccccc4)CC3)cnn2-c2ccccc2)CC1	-3.0	3.5	-0.9	56.4*	3.0	-6.7
CCCn1c(SC(C(=O)Nc2cc(C)ccc2OC)c2ccccc2)nc2ccccc2c1=O (stereo unspecified)	1.4	4.4	-4.1	1.4	1.3	-96.5*
COc1ccccc1CNC(=O)c1ccc2cn[nH]c2c1	nt	nt	5.9	nt	nt	nt
CN(C)S(=O)(=O)N(CC(=O)NCCSCc1ccccc1)c1ccccc1	-1.8	1.1	-7.2	1.4	-0.6	-61.0*!
CCc1ccccc1S(=O)(=O)Cc1ccc(C(=O)NCc2ccc3c(c2)OCO3)o1	-8.1	-9.2	1.8	0.5	-0.4	-55.8*
SMILES	D1 potentiator	TRHR PAM	LDHA block	D1 agonist	TRHR ag	D1 antag
Cn1c(=O)c2c(nc(NCCO)n2CCc2ccccc2)n(C)c1=O	-6.1	-2.3	-7.0	2.1	0.4	-79.5*
O=C(N/N=C/c1ccco1)c1cc(-c2cccc3ccccc23)n[nH]1	2.3	35.8*	-9.2	-2.0	0.4	13.5
CS(=O)(=O)N1CCC(C(=O)Nc2ccc(Cl)cc2)CC1	-10.2	0.6	-4.2	3.4	1.6	-3.9
CCOC(=O)/C(N=Nc1c(C)n(C)n(-c2ccccc2)c1=O)=C(/O)c1ccccc1	-1.2	-2.7	-6.2	0.7	-0.1	-5.1
COc1ccc(-n2c(C)cc(/C=C3\SC(=S)N(Cc4ccco4)C3=O)c2C)cc1	-6.8	4.1	-6.2	20.5	2.8	-9.0
Cc1ccc(CN(CC(=O)NC2CCCC2)C(=O)c2csnn2)cc1	-4.8	7.7	-5.0	2.3	-0.2	9.3
O=[N+]([O-])c1ccc2nc(NS(=O)(=O)c3ccccc3[N+](=O)[O-])sc2c1	nt	-6.2	-12.0	68.4*	5.8	-38.8*
N#CCC(=O)Nc1ccc(C(=O)OCC(=O)Nc2cc(-c3ccccc3)nn2-c2ccccc2)cc1	nt	nt	1.0	nt	nt	nt
O=C(NCc1ccc2c(c1)OCO2)c1ccc(CSCc2ccc(Cl)cc2)o1	-2.5	1.4	3.8	17.0	0.6	-34.0*
Cc1cc(-c2ccc(C)c(S(=O)(=O)Nc3cccc(C)n3)c2)on1	1.8	2.8	-5.5	0.4	0.0	-44.2*
CCOc1ccc(C(=O)Nc2c(C(=O)c3ccccc3)oc3ccccc23)cc1	3.5	5.7	-3.5	142.6*	31.6*	7.4
Cc1cc[n+](-c2[nH]c(=O)sc2/C=N/NC([S-])=Nc2ccccc2)cc1C	-7.2	3.2	-4.4	5.9	4.2	7.7
CCS(=O)(=O)c1nc(NC(C)=O)n[nH]1	-4.4	3.7	-0.7	5.3	-0.5	-45.7*
O=C(NCCc1cccc(Cl)c1)c1cccc([N+](=O)[O-])c1	-3.9	-3.3	-10.5	3.6	-1.6	-42.4*
COc1ccc2ccccc2c1-c1sc(Nc2ccccc2)n[n+]1-c1ccc(F)cc1	-8.7	-8.3	-7.9	36.9*	5.8	-39.6*
COc1ccc(NC(=S)Nc2ccc3nccnc3c2)cc1	-5.4	4.7	17.3	3.2	1.0	-33.8*
CCC(C)NCCCOc1cc(Cl)ccc1Cl (stereo unspecified)	-6.5	-2.9	-12.8	14.2	1.0	-16.3
O=C(CCn1c(=O)[nH]c2ccsc2c1=O)N1CCN(c2cccc(Cl)c2)CC1	-6.7	8.2	-3.4	0.7	-1.7	-49.5*
CCc1ccc(C(=O)C(C)OC(=O)c2nn(C)c(=O)c3ccccc23)cc1 (stereo unspecified)	-8.2	8.6	-3.5	34.6*	-0.1	-15.1
O=C(Cc1cc(=O)[nH][nH]1)N/N=C/c1ccccc1Cl	-4.2	-3.6	-2.8	3.1	0.5	13.3
O=C(CN1C(=O)NC2(CCCCCCC2)C1=O)Nc1ccc(Br)cc1	2.1	0.0	-10.9	-0.4	-0.1	-40.1*
COc1cccc(C(=O)/C(C#N)=C\c2ccccc2OC(F)F)c1	nt	nt	6.6	nt	nt	nt
